Screens deposited in PubChem by National Center for Advancing Translational Sciences (NCATS).
Six1-Eya2 inh – qHTS Assay for Inhibitors of the Six1/Eya2 Interaction; Homeobox protein SIX1 (Homo sapiens) + Protein phosphatase EYA2 (Homo sapiens), …; AlphaScreen GST-Six1/His-Eya2 binding, biochemical; stronger effect = lower value; activity change, % (no concentration beside the values); 0.56% of 360,000 active; AID 651725, 2012; in the data active = activity change below about -65%; inconclusive = mostly about -30% to -63%; also: % is scaled to controls: 0 for no effect and ±100 for the full control effect
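Homogeneous AlphaScreen proximity assay pairing GST-Six1 with His-tagged Eya2 (added as 5X mix: 250 nM and 500 nM) in 50 mM Tris pH 8.0, 300 mM NaCl, 1 mM TCEP. Glutathione donor and nickel acceptor beads; 1 h, 37 °C, dark.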
CtBP-E1A blk – qHTS Assay for Inhibitors of the CtBP/E1A Interaction | CtBP / adenovirus E1A interaction (AlphaScreen) | AlphaScreen GST-E1A/His-CtBP binding, 1536-well; stronger effect = lower value | activity change, % (no concentration beside the values) | 0.49% of 340,000 active; in the data active = activity change below about -65%; inconclusive = mostly about -30% to -63%; also: % is scaled to controls: 0 for no effect and ±100 for the full control effect
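AlphaScreen with 125 nM GST-E1A and 125 nM His-CtBP (5X stocks) in Tris pH 8.0, 300 mM NaCl, BSA, Tween 20, TCEP. Compounds preincubated 2 h at 37 deg C, then glutathione donor/nickel acceptor beads added for 1 h at 37 deg C in dark.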
HP1b binding inh – HTS for Inhibitors of HP1-beta Chromodomain Interactions with Methylated Histone Tails; AlphaScreen HP1-beta / biotin-H3K9me3 peptide binding; 0.56% of 390,000 active; Potency, µM (highest dose often 114 µM), for inactives: top-dose activity change, negative = inhibition, most hits filed as inhibitors; Chromobox protein homolog 1 (Homo sapiens), P83916; AID 540317, 2011; also: potency is read from the fitted curve at half-maximal effect; nearly all actives have a fitted effect of over 70% in size
Target sequence (P83916 whole entry, looked up): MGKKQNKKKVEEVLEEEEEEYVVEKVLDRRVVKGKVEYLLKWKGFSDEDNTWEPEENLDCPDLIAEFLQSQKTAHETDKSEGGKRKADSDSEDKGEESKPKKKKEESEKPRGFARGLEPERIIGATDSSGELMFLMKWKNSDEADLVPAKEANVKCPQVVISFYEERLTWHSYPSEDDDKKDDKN
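HP1-beta protein (50 nM final) preincubated 30 min at room temperature with biotinylated H3(1-18)K9me3 peptide (50 nM) in PBS pH 7.4, 0.01% Tween-20, then compound added for 30 min. AlphaScreen streptavidin donor/nickel chelate acceptor beads (10 ug/mL final), 30 min dark, luminescence read.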
G9a block – qHTS Assay for Inhibitors of Histone Lysine Methyltransferase G9a. Histone-lysine N-methyltransferase EHMT2 (Homo sapiens), Q96KQ7. G9a H3K9 monomethylation, AlphaScreen, 2 h. Potency, µM (top dose mostly 102 µM), inactives show top-dose activity, negative = inhibition, actives largely listed as inhibitors. 8.8% of 350,000 active. AID 504332, 2011; also: potency is read from the fitted curve at half-maximal effect; % is scaled to controls: 0 for no effect and ±100 for the full control effect; nearly all actives have a fitted effect of over 75% in size
Target sequence (Q96KQ7 913-1193 limits assumed): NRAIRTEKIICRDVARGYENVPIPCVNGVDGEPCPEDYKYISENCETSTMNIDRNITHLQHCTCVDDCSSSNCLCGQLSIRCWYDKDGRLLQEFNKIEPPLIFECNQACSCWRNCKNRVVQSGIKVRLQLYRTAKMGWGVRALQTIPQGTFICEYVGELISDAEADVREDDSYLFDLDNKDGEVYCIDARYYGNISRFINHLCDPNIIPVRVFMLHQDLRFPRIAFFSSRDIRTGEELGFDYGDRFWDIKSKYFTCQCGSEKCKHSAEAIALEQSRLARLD
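G9a (20 nM) preincubated 15 min RT with compounds, then 500 nM biotinylated H3K9 peptide and 20 uM SAM added; 2 h RT reaction. Monomethyl-H3K9 product detected by AlphaScreen with anti-H3K9me1 antibody, streptavidin donor and anti-rabbit IgG acceptor beads.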
JMJD2A Tudor – qHTS Assay for Inhibitors of JMJD2A-Tudor Domain; AlphaScreen JMJD2A-Tudor / H3K4me3 peptide binding; 4.4% of 390,000 active; Potency, µM (titrated, usually from 114 µM), inactives show at the top dose activity change, negative = inhibition, actives largely listed as inhibitors; Lysine-specific demethylase 4A (Homo sapiens), O75164; also: potency is read from the fitted curve at half-maximal effect; % is scaled to controls: 0 for no effect and ±100 for the full control effect; nearly all actives have a fitted effect of over 50% in size
BAZ2B block – qHTS Assay for Inhibitors of BAZ2B; AID 504333, 2011; 4.4% of 360,000 active; Potency, µM (titrated, usually from 114 µM), without a hit: at the highest dose activity change, negative = inhibition, actives largely listed as inhibitors; AlphaScreen BAZ2B-H3K14Ac peptide displacement; also: potency is read from the fitted curve at half-maximal effect; % is scaled to controls: 0 for no effect and ±100 for the full control effect; nearly all actives have a fitted effect of over 60% in size
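Compounds, titrated to a top concentration of 110 uM, were incubated 30 min at room temperature with preformed BAZ2B/acetyl-K14 H3 peptide complex (50 nM each). Proximity signal was measured by AlphaScreen after 20 min with beads.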
The depositor's hits bear a star; ? = inconclusive; nt = not tested or not shown; [ ] = dose if it differs, or a comment. Hits are enriched below; roughly 10% of the tested compounds scored in any of these assays. Unless noted, calls follow the shape of the dose curve; as a rule, active = well fitted inhibition curve with a large enough effect; inconclusive = small, poorly fitted or top-dose-only effect; inactive = no such curve, though single readings can be large or run the other way.

SMILES	Six1-Eya2 inh	CtBP-E1A blk	HP1b binding inh	G9a block	JMJD2A Tudor	BAZ2B block
COc1ccc(OCC(=O)Nc2ccccc2Cl)cc1	7	12	19%	7%	-9%	50µM*
O=C(C(c1ccccc1)c1ccccc1)N1CCN(Cc2ccccn2)CC1	8	0	?	?	4µM*	56µM*
O=S1(=O)N=C(Nc2nncs2)c2ccccc21	-3	-12	-17%	2µM*	?	56µM*
COc1cccc(CSc2ccc(S(=O)(=O)N3CCOCC3)cc2C(=O)NCC2CCCO2)c1OC (stereo unspecified)	6	-8	-8%	40µM*	-7%	10%
Cn1ccc(C(=O)NC(=S)N2CCSCC2)n1	-6	-13	?	13µM*	50µM*	-19%
N#Cc1cc([N+](=O)[O-])ccc1N1CCN(c2ccccc2O)CC1	-27	7	-15%	?	?	?
Cc1cc(C)n(CC(=O)N/N=C/c2cc(Br)cc([N+](=O)[O-])c2O)n1	?	nt	-3%	?	?	?
CCOC(=O)c1cc2c(ccn2C)n1Cc1cc(C)ccc1C	?	-27	?	50µM*	25µM*	50µM*
Cc1ccc(S(=O)(=O)N(CC(=O)NCCc2ccc(Cl)cc2)c2ccccc2C)cc1	nt	nt	11%	2%[59 µM]	-10%	-4%
NC(COCc1ccccc1)c1csc(Nc2ccc(C(F)(F)F)cn2)n1 (stereo unspecified)	-5	-22	nt	nt	nt	nt
CC1=C(O)C(=O)C(C2=C(O)C(=O)C(C)=C(O)C2=O)=C(O)C1=O	-92*	-85*	?	nt	0.71µM*	nt
CCN1C(=O)CC(c2ccco2)Sc2ccccc21 (stereo unspecified)	0	-8	-5%	50µM*	-27%	?
COc1ccc(C(=O)NC(=S)N2CCC(C)CC2)cc1	3	1	19%	16µM*	-12%	-20%
Cc1cc(Cl)ccc1OCC(=O)OCC(=O)Nc1ccc(Cl)cn1	-2	-1	nt	nt	nt	nt
CC(Nc1ccc(Cl)cc1)c1cc(Cl)ccc1O (stereo unspecified)	-5	-3	16%	43%[59 µM]	-7%	-1%
CCn1c(=O)c2sccc2n2c(CCC(=O)N3CCN(c4ccccc4OC)CC3)nnc12	nt	nt	49%	-26%[59 µM]	-8%	0%
Cn1cccc1/C=C1\CC(C(C)(C)C)C/C(=C\c2cccn2C)C1=O (stereo unspecified)	-18	-5	?	?	40µM*	28µM*
CCC(CC)c1nnc(NC(=O)c2ccco2)s1	-7	0	-19%	45µM*	-11%	-19%
COc1ccc(NC2c3ccccc3C(=O)N2Cc2ccco2)cc1OC (stereo unspecified)	-11	-6	-10%	?	?	?
Cc1ccc2nc(C)c(CN3CCN(c4ccc([N+](=O)[O-])cc4Cl)CC3)n2c1	nt	nt	nt	50µM*	nt	40µM*
COc1ccc(C(=O)Nc2ccccc2C(=O)Nc2ccccc2C(=O)O)cc1	-66*	-77*	26%	-3%[0.501 µM]	-18%	-30%
CC12CCC(=O)N1C(C(=O)NNC(=O)COc1cccc(C(F)(F)F)c1)CS2 (stereo unspecified)	6	22	26%	17%[2.33 µM]	-7%	-5%
COc1ccc(S(=O)(=O)Nc2ccc(Nc3ccccc3)cc2)cc1	3	nt	-11%	nt	?	nt
CC(Sc1nccn1C)C(=O)Nc1ccccc1C#N (stereo unspecified)	nt	nt	30%	-2%[59 µM]	-1%	-16%
Nc1cccc(C2=Nc3cccc4cccc(c34)N2)c1	-3	7	20%	25µM*	-3%	-6%
SMILES	Six1-Eya2 inh	CtBP-E1A blk	HP1b binding inh	G9a block	JMJD2A Tudor	BAZ2B block
O=c1c(Cl)c(NCCCO)cnn1-c1nc2ccccc2[nH]1	-4	0	-1%	6%[12.7 µM]	-21%[11.4 µM]	50µM*
COc1cccc(C2C(=O)c3ccccc3C2=O)c1	1	6	26%	50µM*	2%	-28%
Cc1cc(C)cc(OCC(=O)Nc2nc(-c3cccnc3)cs2)c1	1	-2	?	10µM*	-14%	-5%
CCN(c1ccccc1)S(=O)(=O)c1ccc(Cl)c(NC(=O)CN(C)C2CCN(C)CC2)c1	2	2	?	11µM*	?	22µM*
CCc1nc2ccc(C(=O)N3CCN(S(=O)(=O)CC)CC3)cn2c1N(CCC(C)C)CCN(C)C	6	-25	nt	nt	nt	nt
C=CCOc1ccc(CN(C)CC(=O)Nc2ccccc2[N+](=O)[O-])cc1	?	2	?	14µM*	13µM*	nt
CCCCn1c2ccccc2c2nnc(SCC(=O)NC3=NN=C(c4ccccc4)CS3)nc21	nt	nt	nt	28µM*	nt	-3%
CCc1ccc2c(c1)NC(c1ccc(F)cc1)=NC(c1ccncc1)=N2	nt	nt	1%	-9%[59 µM]	-33%	-39%
CC1CCC(NC(=O)c2ccc(NC(=O)c3ccc(=O)[nH]c3)cc2)CC1 (stereo unspecified)	nt	nt	nt	-4%	nt	-10%
Cc1ccc(C)c(Nc2nc(-c3cccnc3)cs2)c1	-10	-8	31%	20%[2.33 µM]	?	-32%
COc1cc(Cl)c(C)cc1Nc1ncnc2c1nc1n2CCCC1	nt	nt	23%	-10%[59 µM]	-11%	4%
Cc1ccc2c(c1)c1ccc3c(c1n2C)C(=O)C=CC3=O	?	?	3.2µM*	1.6µM*	6.3µM*	10µM*
O=C(CS(=O)(=O)c1ccccc1)N(CCCN1CCOCC1)c1nc2c(F)cccc2s1	1	-4	30%	?	-14%	-23%
COc1cc(NC(=O)C2CCN(C(=O)c3sc4nc[nH]c(=O)c4c3C)CC2)cc(OC)c1OC	nt	nt	24%[57 µM]	5%[59 µM]	1%	0%
COc1ccccc1C(=O)N/C(=C/c1ccc(Br)cc1)C(=O)N1CCCC1	-1	3	-19%	14%	50µM*	-15%
O=C(Cc1cccs1)N1CCN(S(=O)(=O)c2ccc(F)cc2)CC1	9	4	1%	21%[59 µM]	-11%	-30%
COc1ccccc1C(=O)Nc1ccc2c(c1)nc1n2CCN(C2CCCCC2)C1	-7	-10	6%	32µM*	?	-20%[57.1 µM]
COc1ccc(N2CCN(c3ccc4nnc(CCC(=O)Nc5ccc(C)cc5)n4n3)CC2)cc1	0	0	?	nt	?	45µM*
CN(C)c1ccc(C(CNC(=O)c2ccccc2)N2CCc3ccccc32)cc1 (stereo unspecified)	nt	nt	?	13µM*	13µM*	11µM*
